In PMC5540273 (PLoS ONE, 2017):

Assays:
Conditions in all cases: concentration: 1 μM, replicates: in singlicate; n = 1
[1] = test system: IRAK4
[2] = test system: ITK
[3] = test system: JAK1(JH1domain-catalytic)
[4] = test system: JAK1(JH2domain-pseudokinase)
[5] = test system: JAK2(JH1domain-catalytic)
[6] = test system: JAK3(JH1domain-catalytic)
[7] = test system: T1, JNK1
T1 construct: gene MAPK8

[8] = test system: T2, JNK2
T2 construct: gene MAPK9

[9] = test system: T3, JNK3
T3 construct: gene MAPK10

[10] = test system: KIT-autoinhibited
[11] = test system: KIT
[12] = test system: LATS1
[13] = test system: LATS2
[14] = test system: LCK
[15] = test system: LIMK1
[16] = test system: LIMK2
[17] = test system: T4, LKB1
T4 construct: gene STK11

[18] = test system: T5, LOK
T5 construct: gene STK10

[19] = test system: LRRK2
[20] = test system: LTK
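Also: KINOMEscan kinase panel screen.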

SMILES | %Inh [1] [%] | %Inh [2] [%] | %Inh [3] [%] | %Inh [4] [%] | %Inh [5] [%] | %Inh [6] [%] | %Inh [7] [%] | %Inh [8] [%] | %Inh [9] [%] | %Inh [10] [%] | %Inh [11] [%] | %Inh [12] [%] | %Inh [13] [%] | %Inh [14] [%] | %Inh [15] [%] | %Inh [16] [%] | %Inh [17] [%] | %Inh [18] [%] | %Inh [19] [%] | %Inh [20] [%]
Cn1ccc2ncnc(Oc3ccc(NC(=O)Nc4ccccc4)cc3)c21 | 17 | 0 | 0 | 39 | 2 | 21 | 22 | 0 | 0 | 57 | 100 | 16 | 13 | 20 | 1 | 1 | 0 | 94.8 | 24 | 0
Cn1ccc2ncnc(Oc3cccc(C(=O)Nc4ccccc4)c3)c21 | 8 | 0 | 7 | 27 | 12 | 0 | 16 | 0 | 0 | 0 | 35 | 0 | 6 | 7 | 100 | 0 | 25 | 0 | 0 | 2
Cc1ccc(NC(=O)Nc2cccc(Cl)c2)cc1-c1ccc(C(=O)Nc2ccncc2)cc1 [GSK1398468] | 13 | 16 | 16 | 6 | 1 | 0 | 15 | 14 | 0 | 0 | 99.6 | 0 | 0 | 25 | 0 | 12 | 0 | 0 | 0 | 7
CCn1c(-c2cccnc2O)nc2cnccc21 [SB-736715] | 0 | 26 | 0 | 0 | 0 | 0 | 0 | 10 | 1 | 18 | 0 | 0 | 0 | 0 | 0 | 0 | 27 | 0 | 0 | 0
Clc1cc(Cl)cc(Nc2ccnc(Nc3cc(Cl)cc(Cl)c3)n2)c1 [GSK175726] | 0 | 4 | 12 | 0 | 22 | 0 | 2 | 0 | 0 | 3 | 40 | 0 | 17 | 27 | 10 | 31 | 14 | 0 | 0 | 0
CC(=O)Nc1nc2cnc(Nc3cc(NC(=O)c4cccc(CCC#N)c4)ccc3C)nc2s1 | 15 | 3 | 3 | 9 | 22 | 0 | 0 | 0 | 0 | 11 | 99.7 | 21 | 29 | 27 | 0 | 0 | 0 | 0 | 0 | 0
Cl.Oc1ccc(-c2nc(-c3ccccc3)[nH]c2-c2ccncc2)cc1 [SB-428218] | 18 | 10 | 4 | 36 | 0 | 0 | 2 | 0 | 0 | 18 | 26 | 0 | 48 | 20 | 0 | 0 | 8 | 0 | 0 | 0
CC(C)(C)c1ccc(C(=O)Nc2cn3cc(Cl)ccc3n2)cc1 | 0 | 0 | 0 | 7 | 1 | 0 | 0 | 0 | 0 | 42 | 74 | 10 | 0 | 26 | 0 | 0 | 4 | 8 | 0 | 0
Cc1ccc(C(=O)Nc2ccc(Nc3ccnc4cc(-c5ccccn5)ccc34)cc2O)cc1.Cl [GW440146] | 9 | 0 | 16 | 0 | 5 | 0 | 5 | 15 | 0 | 17 | 89 | 0 | 0 | 84 | 0 | 2 | 9 | 14 | 4 | 12
Cl.O=C(Nc1cccc(-c2nn3ncccc3c2-c2ccnc(Nc3cccnc3)n2)c1)c1c(F)cccc1F [GSK312879] | 28 | 15 | 15 | 0 | 23 | 0 | 14 | 18 | 19 | 0 | 36 | 2 | 0 | 44 | 2 | 0 | 0 | 0 | 39 | 3
Cn1ccc2ncnc(Oc3ccc(Nc4nc5ccccc5[nH]4)cc3)c21 | 0 | 3 | 8 | 0 | 0 | 0 | 0 | 0 | 0 | 0 | 77 | 0 | 0 | 0 | 0 | 0 | 3 | 93.7 | 0 | 0
O=C1NC(=O)C(N2CCc3ccccc32)=C1c1ccccc1Cl [SB-373598] | 7 | 10 | 3 | 0 | 0 | 40 | 7 | 6 | 5 | 0 | 2 | 0 | 19 | 35 | 21 | 15 | 2 | 10 | 0 | 99.1
Nc1ncnc2[nH]c(-c3ccccc3)nc12 [AH5015] | 52 | 12 | 8 | 34 | 47 | 0 | 9 | 16 | 15 | 14 | 21 | 0 | 0 | 26 | 15 | 0 | 0 | 0 | 34 | 91.4
Cc1nnc(-c2ccc3occ(-c4ccc(S(C)=O)cc4)c3c2)[nH]1 (stereo not drawn) | 0 | 13 | 3 | 90.4 | 11 | 22 | 3 | 26 | 45 | 11 | 20 | 19 | 0 | 46 | 0 | 0 | 23 | 98.7 | 0 | 0
Fc1cccc(COc2nnc(-c3ccc4c(c3)CCO4)o2)c1 | 5 | 23 | 0 | 10 | 0 | 5 | 6 | 0 | 0 | 0 | 3 | 0 | 0 | 0 | 0 | 0 | 16 | 0 | 4 | 0
